Bioassay records from PubChem BioAssay.
Shown are actives, neighbours in structure and some others; about 7.4% of the full set was active somewhere.
NPC1 promoter act – activators of NPC1 promoter; Huh7 NPC1 promoter luciferase reporter, 24 h; Potency, µM (titrated, usually from 9.22 µM), for inactives: at the top dose activation, most hits filed as activators; 2.4% of 320,000 active; note: % of control where 0% means no effect; nearly all actives have a fitted effect of over 60% in size
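Huh7 reporter cells (NPC1 promoter driving luciferase) are dosed with compound for 24 h at 37 °C, 5% CO2; luciferase detection reagent is then added and luminescence measured after 10 min at ambient temperature.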
ELG1 genotox – inducers of genotoxicity in HEK293T ELG1-luciferase cells. HEK293T ELG1-luciferase reporter, luminescence, 16 h. Potency, µM (titrated, usually from 46 µM), for the others: top-dose activity change, positive = activation, most hits filed as activators. 1.3% of 330,000 active. AID 504466; note: % of control where 0% means no effect; nearly all actives have a fitted effect of over 60% in size
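Cells (2,000/well) expressing the ELG1-luciferase fusion are dosed by pin tool and kept 16 hr at 37 °C, 5% CO2. Signal comes from ONE-Glo luciferase reagent after 30 min at room temperature.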
Rab9 prom act – Rab9 promoter activation | AID 485297 | Huh7 Rab9 promoter-luciferase reporter, luminescence, 24 h | 2.8% of 320,000 active | Potency, µM (titrated, usually from 9.22 µM), for the others: top-dose activation, negative = inhibition, actives largely listed as activators; note: % of control where 0% means no effect; nearly all actives have a fitted effect of over 60% in size
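Rab9 promoter-driven luciferase in stably transfected Huh7 cells; 1500 cells/well rested 2 h, exposed to compound in DMSO for 24 h at 37 °C, 5% CO2. Luminescence read 10 min after adding luciferase reagent at ambient temperature.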
p53 reactivator – mutant p53 re-activation in reporter cells. H1299 p53-A138V BP100-luciferase reporter, luminescence, 24 h. Potency, µM (top dose mostly 92.2 µM), for inactives: top-dose activity change, positive = activation, usual class: activators. 0.063% of 320,000 active; note: % of control where 0% means no effect; nearly all actives have a fitted effect of over 45% in size
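p53-null H1299 cells stably carrying temperature-sensitive p53-A138V and a BP100-luciferase reporter were pinned with compounds (4-point, 1:5 series) and held 24 hrs at 37 deg C. Luminescence was read 10 min after detection reagent.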
SMN2 splice up – enhancers of SMN2 splice variant expression. Potency, µM (highest dose often 46.1 µM), without a hit: at the highest dose activity change, positive = activation, hits mostly activators. AID 1458. HEK293 SMN2-luciferase splicing reporter, luminescence, 30-36 h. 2.8% of 210,000 active; note: % of control where 0% means no effect; nearly all actives have a fitted effect of over 55% in size
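qHTS luciferase splicing reporter: luminescence rises when SMN2 exon 7 is included in transfected HEK293 cells. Compound exposure lasted 30-36 h at 37C, with 4.5 mM final sodium butyrate as control, followed by a ONE-Glo read.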
FLuc counter – counter-screen for miR-21 project: firefly luciferase inhibitors or activators; 6.9% of 360,000 active; AID 588342; Potency, µM (highest dose often 57.5 µM), without a hit: at the top dose activity change, negative = inhibition, usual class: inhibitors; P08659; purified FLuc, Km substrates, luminescence inhibition;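 note: plate controls were vehicle for no effect and reference inhibitor for full effect; nearly all actives have a fitted effect of over 55% in size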
Target sequence (P08659 whole entry, looked up): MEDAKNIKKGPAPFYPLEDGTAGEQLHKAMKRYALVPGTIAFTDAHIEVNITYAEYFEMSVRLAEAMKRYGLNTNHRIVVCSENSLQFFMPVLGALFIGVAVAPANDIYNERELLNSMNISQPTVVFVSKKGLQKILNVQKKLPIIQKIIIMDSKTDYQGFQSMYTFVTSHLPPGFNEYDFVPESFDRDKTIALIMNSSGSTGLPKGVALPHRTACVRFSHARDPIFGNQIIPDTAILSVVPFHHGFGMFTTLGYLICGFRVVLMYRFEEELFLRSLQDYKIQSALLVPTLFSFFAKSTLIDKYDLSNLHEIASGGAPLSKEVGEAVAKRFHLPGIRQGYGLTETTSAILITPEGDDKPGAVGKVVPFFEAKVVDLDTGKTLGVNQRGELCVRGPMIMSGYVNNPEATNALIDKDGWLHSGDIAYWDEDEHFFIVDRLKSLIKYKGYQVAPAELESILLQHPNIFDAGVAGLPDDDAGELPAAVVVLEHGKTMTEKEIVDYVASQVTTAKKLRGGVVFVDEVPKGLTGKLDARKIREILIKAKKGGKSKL
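Purified P. pyralis luciferase, 10 nM final, with Km-level 10 uM D-luciferin and 10 uM ATP in 50 mM Tris acetate pH 7.5, 10 mM Mg acetate, 0.01% Tween-20, 0.05% BSA; 6-point qHTS titration about 60 µM downward; luminescence read.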
* marks the source's active call; other numbers are inactive results; u = inconclusive; x = no result given; [ ] = another dose, or the depositor's remark. Calls come from the whole dose curve; as a rule, active = well fitted curve in the direction sought with a large enough effect; inconclusive = small, poorly fitted or top-dose-only effect, or another doubt; inactive = no such curve, though single readings can be large; an effect the other way counts as inactive or inconclusive. Potency is the fitted concentration of half-maximal effect.

SMILES	NPC1 promoter act	ELG1 genotox	Rab9 prom act	p53 reactivator	SMN2 splice up	FLuc counter
Cc1c([N+](=O)[O-])c(C(=O)N2CCCC2)nn1C	-3.0%	1.9%	2.2%	4.4%	10.5%	-1.8%
COc1ccc2ccccc2c1/C=N\NC(=O)c1ccc(C)s1	3.2%	1.0%	-0.6%	3.3%	x	12µM*
CN(C)c1ccc(CNC(=O)c2ccc3c(c2)N(C)C(=O)C2CCCCN32)cc1 (centres undefined)	x	x	x	x	x	3.2%
CCc1ccc(NC(=O)c2cc3c(=O)n(Cc4cccs4)ccc3nc2C)cc1	x	x	x	x	x	-2.4%
CC(C)NC(=O)c1cc2ccccc2o1	-2.4%	-1.6%	-0.3%	13.8%	1.1%	-7.6%
O=c1/c(=C\c2cccn2-c2ccccc2)sc2nc3ccccc3n12	u	4.61µM*	2.51µM*	u	x	u
CCCc1ccc(OCc2ccc(C(=O)Nc3ccccc3C(=O)OC)o2)cc1	x	x	x	x	u	19µM*
C/C(=N\Nc1nc(C(=O)O)cs1)c1ccccc1	10.8%	2.6%	17.4%	-2.2%	21.8%	16.9µM*
Clc1ccc(-c2cc(COc3ccccc3)on2)cc1	15.2%	-15.5%	u	21.7%	u	10.7µM*
Cc1ccc(-n2ncc(C(=O)NCCN3CCC(Cc4ccccc4)CC3)c2C2CCN(C(=O)OC(C)(C)C)CC2)cc1	x	x	x	x	x	-7.6%
COc1cccc(-n2cc(C(=O)Nc3cc(C)c(Cl)cc3OC)c3ccccc3c2=O)c1	x	x	x	x	x	-5.0%
COc1ccccc1CNC(=O)C1COc2ccccc2O1 (centres undefined)	15.0%	18.4µM*	-6.3%	6.4%	u	u
Nc1nnc(-c2cccc(F)c2)s1	2.5%	7.0%	-3.5%	3.9%	x	-19.3%
Cc1c(C(=O)NC2=NCCS2)oc2ccccc12	u	u	u	25.5%	2.82µM*	3.01µM*
CCOC(=O)c1ccc(Nc2nc(-c3cccnc3)nc3ccccc23)cc1	-3.3%	-4.4%	-4.9%	-10.0%	-22.1%	3.2%
O=C(Nc1cccc([N+](=O)[O-])c1)c1cc2ccccc2cc1O	2.9%	15.2%	-40.1%	2.1%	x	0.953µM*
COc1ccc(/C=C/C(=O)c2ccc(O)cc2O)cc1	x	x	x	x	-5.4%	x
Cc1c(-c2cccc(NC(=O)c3ccc(F)c(F)c3)c2)nc2ncccn12	x	x	x	x	x	-15.0%
NC(=O)c1ccc(NC(=O)c2cnc3ccccc3n2)cc1	u	u	2.51µM*	11.1%	x	u
CCN(CC)S(=O)(=O)c1ccc2c(c1)N(CC(=O)Nc1ccccc1F)C(=O)C1CCCN21 (centres undefined)	x	x	x	x	-5.6%	3.8%
Cc1nc(-c2ccc(NC(=O)C3CCCCC3)cc2)cs1	3.16µM*	2.31µM*	2.82µM*	25.1%	25.1µM*	2.13µM*
N#C/C(=C\c1cc(Cl)cc(Cl)c1)c1cccnc1	x	x	x	x	-13.9%	x
O=c1cc(-c2ccco2)oc2ccc(Cl)cc12	27.1%	u	24.9%	u	17.9%	-5.6%
Cc1ccccc1OCC(=O)OCC(=O)c1ccc(OC(=O)c2ccccc2)cc1	-0.6%	0.9%	-1.9%	15.5%	-5.7%	-0.4%
Cc1cc(OCC(=O)Nc2cccnc2)c2c(C)c(C)c(=O)oc2c1	0.0%	4.4%	-7.9%	-7.0%	x	0.4%
SMILES	NPC1 promoter act	ELG1 genotox	Rab9 prom act	p53 reactivator	SMN2 splice up	FLuc counter
O=S(=O)(NCCC1=CCCCC1)c1ccc(Br)cc1	-2.1%	-3.5%	-0.2%	-2.7%	x	0.2%
COc1ccc(Nc2cc(C(=O)NCc3ccccc3)c3ccccc3n2)cc1	x	x	x	x	1.4%	-13.5%
COc1ccc(NC(=O)c2cc([N+](=O)[O-])ccc2O)cc1	0.002µM*	u	0.0003µM*	-11.3%	x	0.135µM*
COc1ccc(S(=O)(=O)c2c(Nc3ccccc3F)sc(C(=O)c3cccc(OC)c3)c2N)cc1	x	x	x	x	x	-2.2%
c1ccc(CNc2ccc3c(c2)ncn3C2CCCCC2)nc1	u	11.3%	u	13.1%	27.6%	13.5µM*
COc1ccc(-c2noc(CC(=O)Nc3cc(OC)ccc3OC)n2)cc1	x	x	x	x	x	-13.2%
O=S(=O)(c1ccccc1)c1nc(-c2cccs2)oc1SCc1ccccc1Cl	x	x	x	x	-10.5%	0.6%
Cc1cc(C)c2c(N)c(C(=O)N3CCCCCC3)sc2n1	0.0%	-2.4%	0.9%	6.9%	7.5%	-19.8%
COC(=O)c1oc2ccc(Cl)cc2c1N	16.1%	10.9%	20.8%	16.7%	u	1.6%[2.3 µM]
NC(=O)c1ccccc1-c1noc(-c2ccccc2F)n1	u	x	u	x	x	16.9µM*
COc1ccc(Nc2cc(Nc3ccccc3)ncn2)cc1	2µM*	u	2µM*	u	x	u
O=C(Nc1c(C(=O)Nc2ccccc2F)oc2ccccc12)c1cc2ccccc2o1	x	x	x	x	-6.4%	-14.7%
COc1ccc(NC(=O)c2nnn(CC(=O)Nc3cccc(C)c3C)c2N)c(OC)c1	x	x	x	x	x	1.7%
NC(=O)c1ccc(-c2noc(-c3ccccc3F)n2)cc1	0.316µM*	u	0.316µM*	u	x	3.01µM*
CN(C)S(=O)(=O)c1cccc(C(=O)Nc2ccc3c(c2)CCC3)c1	1.26µM*	3.98µM*	0.631µM*	u	x	1.69µM*
Cc1nc2ccccc2nc1N/N=C/c1ccc(O)cc1	-1.1%	u	24.7%	5.3%	x	8.49µM*
Cc1cnc(NC(=O)Cc2ccccc2Cl)s1	-1.8%	8.4%	2.9%	5.9%	x	3.5%
CCC(=O)N1CCc2cc(CNS(=O)(=O)c3c(C)cc(C)cc3C)ccc21	x	x	x	x	x	-5.1%
O=C(NCC1CCCO1)c1cn(-c2ccccc2)nc1-c1ccc(F)cc1 (centres undefined)	2.9%	-2.0%	7.2%	1.5%	x	10.7µM*
COc1cccc(CC(=O)Nc2ccc3c(c2)OC2(CCCC2)O3)c1	16.8%	3.2%	21.6%	u	x	13.5µM*
CS(=O)(=O)C1=NSC2=NC(=O)/C(=C\c3ccc(OC(=O)c4ccco4)c(Br)c3)C(=N)N21	-0.8%	3.4%	1.9%	2.4%	x	13.5µM*
COc1ccc2cc(C(=O)N/N=C/c3cc(OC)c(OC)c(OC)c3)[nH]c2c1	0.6%	-6.4%	-2.0%	-0.3%	x	6.75µM*
CCOC(=O)[C@@H](O)Cc1cnc2ccccc2n1	x	x	x	x	-12.1%[9.22 µM]	x
